Results filed as inconclusive are left out. Active and inactive are the calls of the source. The call rests on the fitted dose curve; in most records, active means well fitted inhibition curve with a large enough effect; inconclusive means small, poorly fitted or top-dose-only effect; inactive means flat fitted curve, though single readings scatter.
test system: astro; experiment: Drug repurposing screens with cells derived from glioblastoma tumor samples (AID 1345199); conditions: viability, ATP luminescence, 48 h; series mostly up to 45.9 µM; activity, negative = cell killing: at the top concentration; further: nearly all actives have a fitted effect of over 40% in size
In short: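 Four patient lines of CD133+ GBM neurospheres were screened at several concentrations; hits were retested in those lines plus three slower-growing GBM lines, using 48-hour treatment and ATP-based viability.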
On the % scale 0 is the no-effect control and ±100 the full control effect.

| SMILES | activity, negative = cell killing |
| --- | --- |
| CCC(=O)O[C@](Cc1ccccc1)(c1ccccc1)[C@H](C)CN(C)C | -15.5% [at 91.6 µM] (inactive) |
| CN1CCN=C(c2ccccc2)c2cc(Cl)ccc21 | -19.4% (inactive) |
| CCc1cc(OC)c(C[C@@H](C)N)cc1OC | -20.2% [at 108 µM] (inactive) |
| CC(C)=CCN1CC[C@]2(C)c3cc(O)ccc3C[C@H]1[C@H]2C | -17.9% [at 91.6 µM] (inactive) |

Reference: PubChem BioAssay (NCATS)
